Data on 39 compounds can be found in PubChem BioAssay AID422 (Emory University Molecular Libraries Screening Center, 2006).

As a reminder, the inhibition is the relative decrease from the control value, in per cent.

SMILES strings stand for the structures. Hit rate of the full screen: of about 160,000 compounds, about 310 (0.19%) were called active. The sample as a whole holds a higher share of actives than the screen did. Unmarked numbers belong to inactive results. Cut-off read from the data, not from the text of the source: active = inhibition above about 30%; inactive = the rest.

For this experiment, the target named is 14-3-3 protein gamma (Homo sapiens) (UniProt P61981). The experiment is described as follows: modulators of 14-3-3 gamma protein binding, primary screen, biochemical, fluorescence polarization (AID 422).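 Note: 0% = protein plus tracer without compound and 100% = blank with tracer alone.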 To be noted: FP, 14-3-3gamma / TMR-pS259-Raf peptide binding; at 40 µM; active compounds read high. (In general: Fluorescence polarisation rises when a labelled molecule tumbles more slowly, as on binding a larger partner.)
14-3-3 protein gamma (Homo sapiens), sequence (P61981 whole entry, looked up): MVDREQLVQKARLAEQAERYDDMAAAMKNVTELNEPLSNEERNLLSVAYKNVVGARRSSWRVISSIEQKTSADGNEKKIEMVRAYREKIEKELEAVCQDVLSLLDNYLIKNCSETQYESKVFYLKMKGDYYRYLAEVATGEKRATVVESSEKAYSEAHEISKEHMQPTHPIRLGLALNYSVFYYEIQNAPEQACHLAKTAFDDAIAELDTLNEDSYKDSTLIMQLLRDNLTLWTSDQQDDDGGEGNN
Consider `Cc1ccccc1N=Cc1cccc([N+](=O)[O-])c1O`, for which the inhibition is 5.41%.

On to `CCCCNC(=O)c1c[nH]c2ccc(S(=O)(=O)Nc3cccc(OC)c3)cc2c1=O`, for which the inhibition is -22.6%.

For the compound `O=C(Oc1ccc(C2NC(=O)c3c(sc4c3CCCC4)N2)cc1)c1ccccc1` (centres undefined), the inhibition was -5.95%.

As for `CCc1ccc2oc(-c3cc(NC(=O)c4ccc(OC)cc4)ccc3Cl)nc2c1`, the inhibition was -44.5%.

As for `COc1ccc(C2C=C(c3ccc(OC(F)F)cc3)Nc3ncnn32)cc1` (centres undefined), the inhibition is 4.5%.

For the compound `CN(CCC#N)C(=O)CN1C(=O)COc2ccc(C(C)(C)C)cc21`, the inhibition was 2.44%.

Regarding `COC(=O)C1=CN(C)C=C(C(=O)OC)C1c1cc(OC)ccc1OC`, the inhibition is 1.92%.

Take `Cc1ccc(-c2cc(C(=O)OCC(C)C)c3cc(C)ccc3n2)cc1`: the inhibition is 3.92%.

Turning to `COc1ccc([N+](=O)[O-])cc1NC(=O)c1c([N+](=O)[O-])cnn1C`, the inhibition is -2.94%.

For the compound `N#Cc1c(N2CCCCCC2)ncc2cc3ccccc3nc12`, the inhibition was 143% (active).

Take `c1ccc2[nH]c(-c3nc4ccccc4[nH]3)nc2c1`: the inhibition is -4.13%.

For the compound `COc1ncnc2c1N=C1CC(C)(C)CC(N)=C1S2`, the inhibition was 56.3% (active).

As for `Cc1ccc(-c2nc3ccccc3c(C(=O)O)c2C)s1`, the inhibition is -5.29%.

With `COc1cccc(-c2nn(C)c3sc(C(=O)NCCCOC(C)C)cc23)c1`, the inhibition was -12.3%.

Consider `CCN(CC)c1ccc2cc(C(N)=O)c(=Nc3ccc(C(N)=O)cc3)oc2c1`, for which the inhibition is 3.05%.

Take `CN(C)c1ccc(Nc2cc(N3CCCC3)c3noc4c3c2C(=O)c2ccccc2-4)cc1`: the inhibition is -88.4%.

For `CSc1cccc(NC(=O)C2c3ccccc3C(=O)N3CCc4ccccc4C23)c1` (centres undefined), the inhibition was -1.47%.

`O=C(Nc1nc2ccccc2n1CCOc1ccccc1)c1cccs1`: the inhibition is 8.38%.

Regarding `CN(C)/C=C1/C(=O)Nc2ccccc21`, the inhibition was -2.07%.

With `CN1C(=O)NC(c2cccc(Cl)c2)C2=C1CCCC2=O` (centres undefined), the inhibition is 2.47%.

Regarding `CN(Cc1ccccc1)S(=O)(=O)c1ccc2c(c1)CCN2C(=O)C1CCC1`, the inhibition is -4.53%.

Regarding `CC(=O)Nc1ccccc1Sc1ccc2c3c(cccc13)C(=O)N(c1ccc(C)cc1)C2=O`, the inhibition was -10.1%.

In the case of `COc1ccc(CNCC2OCCc3ccccc32)cc1OC` (centres undefined), the inhibition was -5.29%.

As for `Cc1c(Cl)c(C)c([N+](=O)[O-])c(O)c1C=Nc1ccc(Br)cc1C(=O)O`, the inhibition was 46.9% (active).

`O=C(NCCN1CCCC1)C1CCC(CNS(=O)(=O)c2ccc(Cl)cc2)CC1` (centres undefined): the inhibition is 1.41%.

Regarding `CC(=O)Oc1ccccc1C(=O)NCCc1ccccc1`, the inhibition was 3.04%.

For `COC(=O)c1ccccc1NC(=O)CCCn1nc([N+](=O)[O-])c(Cl)c1C`, the inhibition is -3.89%.

Turning to `O=C1c2cccc3c(N=Cc4ccccc4O)ccc(c23)C(=O)N1c1ccccc1`, the inhibition was 31.4% (active).

For `O=C(CCSCc1cccc(F)c1)N1CCc2ccccc21`, the inhibition is -8.82%.

With `CC1Cc2nc(SCC(=O)Nc3cccc(C(F)(F)F)c3)n(C)c(=O)c2S1` (centres undefined), the inhibition was -7.37%.

For the compound `Nc1ccc2c3c(cccc13)C(=O)NC2=O`, the inhibition is 14.8%.

Take `COc1cc(OC)c(C2C(C(=O)O)c3cc(OC)c(OC)cc3C(=O)N2C)cc1OC` (centres undefined): the inhibition is 4.71%.

For `O=C(O)c1ccc(N2NC(c3ccccc3)=CC2O)cc1` (centres undefined), the inhibition was -4.41%.

On to `CCOc1ccc(S(=O)(=O)N2CCC(C)CC2)c2ccccc12`, for which the inhibition is -10.1%.

In the case of `Cc1cc(N2CCOCC2)nc2ccc(NC(=O)c3ccc(F)cc3)cc12`, the inhibition was -5.58%.

Consider `O=c1cc(-c2ccccc2)nc(SCCOc2ccc(Cl)cc2)[nH]1`, for which the inhibition was -2.33%.

`CC(=O)C1=NN(c2ccccc2)C(c2c[nH]c3ccccc23)N1c1ccc(N2CCOCC2)c(Cl)c1` (centres undefined): the inhibition is -3.29%.

Take `Cc1ccccc1N1C(=O)C2C3C=CC(C4CC34)C2C1=O` (centres undefined): the inhibition is 8.35%.

Take `O=[N+]([O-])c1ccc(N2CCN(S(=O)(=O)c3ccc4ccccc4c3)CC2)cc1NCc1ccco1`: the inhibition is -5.05%.
